Activity calls are given as the source filed them. The calls were made as follows: active = hit-call score of the fitted dose curve at least 0.9, where 1 is the maximum; inactive = score below 0.9.
Read-out: Transforming Growth Factor (TGFB1), TGFB1 (gene 7040)
Assay: LTEA_HepaRG_TGFB1: Life Technologies and Expression Analysis (LTEA) Assay for Transforming Growth Factor (TGFB1) Transporter using HepaRG (AID 2283533)
Settings: mRNA level, 48 h; actives raise or lower the signal
Method: LTEA_HepaRG is a cell based, multiplexed-readout assay that uses HepaRG, a human liver cell line, with measurements taken at 48 hours after chemical dosing on a 96-well plate.LTEA_HepaRG_TGFB1 is one of 102 assay component(s) measured in the LTEA HepaRG cell culture assay. It is a marker of Cell proliferation, survival, death.Data from the assay component LTEA_HepaRG_TGFB1 was analyzed into 1 endpoint. This assay endpoint, LTEA_HepaRG_TGFB1, was analyzed with bidirectional fitting relative to DMSO as the negative control and baseline of activity. Using a type of inducible reporter, measures of mRNA induction for gain or loss-of-signal activity can be used to understand regulation of transcription factor activity. To generalize the intended target to other relatable targets, this assay endpoint is annotated to the growth factor intended target family, where the subfamily is transforming growth factor beta.
A total of 1060 chemcials from the ToxCast library were tested in eight-point concentration-response experiments. Cell culture and cytotoxicity assays were conducted at Thermo Fisher Scientific's Custom Services facility (Madison, WI). A single lot of human HepaRG cells (Thermo Fisher Scientific, Frederick, MD) was used for the cell culture experiments. 96-well format collagen type I coated plates of human HepaRG cells were prepared using established methods. Briefly, cryopreserved HepaRG cells were thawed, plated at a density of approximately 100,000 cells/well in HepaRG Thaw, Plate, and General Purpose media (HPRG770, Thermo Fisher Scientific), and incubated for 48 hours. 0.5% DMSO was selected as vehicle control to balance the requisite need of DMSO in HepaRG cultures to maintain differentiation (for example, baseline metabolism, proportions of hepatocytes vs. cholangiocytes), while enabling further hepatic receptor pathway activation (for example, PXR and CAR) in response to chemical exposure. 48 hours after plating, the culture medium was replaced with HepaRG Serum-Free Incudtion Media. Cells were exposed to each test chemical in duplicate and maintained in CO2 incubators for another 48 hours. Chemical plates were thawed to room temperature and 200x concentrations of treatment groups were prepared. 8-point conentration-reponse curves were made with the highest exposure at 100 uM, followed by half-log dilutions, all in 0.5% DMSO. Each test plate contained variouse controls, induction positive controls (1mM phenobarbital), cytotoxicity positive controls ([…] aflatoxin B1), vehicle controls (0.5% DMSO), and total lysis controls (0.5% DMSO). Cell morphology images were taken using an Essen IncuCyte FLR automated microscope, with six 96-well plates imaged in about 24 minutes. Images were captured and exported and JPEG files. Spent culture media was transfered to black-well plates for the LDH assay, and remaining media was sorted at -80 C for later use. Cells were treated with RLT buffer and frozen until shipped for gene expression analysis. Total RNA was isolated from the cell suspension in 75 uL of Buffer RLT (Qiagen, Germantown, MD 20874) by Quintiles/Expression Analysis (Durham, NC) using a custom isolation procedure. Total RNA from each plate well was transferred to a preamplification plate. Fluidigm's 96.96 Dynamic ArrayTM (Fluidigm, Amsterdam, the Netherlands) technology was used for gene expression analyses by quantitative reverse transcription polymerase chain reaction (qRT-PCR, performed by Quintiles/Expression Analysis, Durham, NC)89. Standard TaqManTM Assays (Applied Biosystems/ThermoFisher Scientific, Foster City, CA) were used to assess the expression of 93 genes selected based on their selectivity and sensitivity to important hepatic receptors known to be modulated by environmental chemicals; importance in human hepatocyte functionality; and hepatotoxicity. […]

Question: With `Oc1cc2ccccc2c2ccccc12` as the molecule, how does the outcome read?
Answer: inactive

Question: `CC(C)(C)c1cccc(C(C)(C)C)c1O` was tested. Which outcome did it give?
Answer: inactive

Question: `CCCCCCCCCCCCc1ccccc1S(=O)(=O)O` was tested. Which outcome did it give?
Answer: inactive

Question: `CC(C)(C)c1cc(C(C)(C)C)c(O)c(C(C)(C)C)c1` was tested. Which outcome did it give?
Answer: inactive

Question: For `CCCCC(CC)COC(=O)CCCCC(=O)OCC(CC)CCCC` (stereo not given), which outcome is on record?
Answer: inactive

Question: With `O=c1c(-c2ccc(O)cc2)coc2cc(O)ccc12` as the molecule, how does the outcome read?
Answer: inactive

Question: For `CCCCC(CC)COC(=O)CCCCC(=O)OCc1ccccc1` (stereo not given), which outcome is on record?
Answer: inactive

Question: With `C#C[C@]1(O)CC[C@H]2[C@@H]3CCC4=CC(=O)CC[C@@H]4[C@H]3CC[C@@]21C` as the molecule, how does the outcome read?
Answer: inactive

Question: `OC1CCCCC1` was tested. Which outcome did it give?
Answer: inactive

Question: With `Nc1cccc2c(N)cccc12` as the molecule, how does the outcome read?
Answer: inactive

Question: `COCC(C)OCC(C)O` (stereo not given) was tested. Which outcome did it give?
Answer: inactive

Question: Which outcome does the source give for `CC1=C(/C=C/C(C)=C/C=C/C(C)=C/C(=O)O)C(C)(C)CCC1` here?
Answer: inactive

Question: Which outcome does the source give for `C[C@@H]1C[C@H]2[C@@H]3CCC4=CC(=O)C=C[C@]4(C)[C@@]3(F)[C@@H](O)C[C@]2(C)[C@@]1(O)C(=O)COP(=O)(O)O` here?
Answer: inactive

Question: For `CCCCCCCC(=O)O`, which outcome is on record?
Answer: inactive

Question: Which outcome does the source give for `CCCCCCCCCCCCCCCS(=O)(=O)Oc1ccccc1` here?
Answer: inactive

Question: How did the AC50 turn out when `NC(=O)N(O)[C@@H]1C=C[C@H](Oc2cccc(Oc3ccc(F)cc3)c2)C1` was run?
Answer: 72.4 µM (active)

Question: `C=C(C)C(=O)OCCC(F)(F)C(F)(F)C(F)(F)C(F)(F)C(F)(F)C(F)(F)F` was tested. Which outcome did it give?
Answer: inactive

Question: Which outcome does the source give for `CC(C)(C)c1ccc(O)c(C(C)(C)C)c1` here?
Answer: inactive

Question: How did the outcome turn out when `CC[C@H](C)[C@@H](C(=O)O)n1sc2ccccc2c1=O` was run?
Answer: inactive

Question: For `Cc1oc(-c2ccccc2)nc1CCOc1ccc(C[C@H](Nc2ccccc2C(=O)c2ccccc2)C(=O)O)cc1`, which AC50 is on record?
Answer: 31.3 µM (active)

Question: With `c1ccc2cc3c(ccc4ccccc43)cc2c1` as the molecule, how does the outcome read?
Answer: inactive

Question: `COC(=O)CCCCC(=O)OC` was tested. Which outcome did it give?
Answer: inactive

Question: For `CCC(=C(c1ccc(O)cc1)c1ccc(OCCN(C)C)cc1)c1ccccc1`, which AC50 is on record?
Answer: 97.5 µM (active)

Question: `Cc1cc(CCN2CCN(c3nsc4ccccc34)CC2)cc2c1NC(=O)CC2(C)C` was tested. Which AC50 did it give?
Answer: 35.4 µM (active)

Question: For `c1ccc2c(c1)Cc1ccccc1-2`, which outcome is on record?
Answer: inactive

Question: `COc1ccc([N+](=O)[O-])cc1N` was tested. Which outcome did it give?
Answer: inactive

Question: With `c1ccc2c(c1)ccc1ccccc12` as the molecule, how does the outcome read?
Answer: inactive

Question: For `CN1CCN(c2ccccc2/C=C2\SCCN(c3ccc(Cl)c(Cl)c3)C2=O)CC1`, which AC50 is on record?
Answer: 93.4 µM (active)

Question: For `CC(=O)NC1(c2cccc(F)c2)CCN(CC[C@@]2(c3ccc(Cl)c(Cl)c3)CN(c3ccccc3)C(=O)CO2)CC1`, which outcome is on record?
Answer: inactive

Question: How did the outcome turn out when `CCCOC(=O)c1ccc(O)cc1` was run?
Answer: inactive

Question: Which outcome does the source give for `COCC(C)O` (stereo not given) here?
Answer: inactive

Question: For `CC(=O)CC(C)(C)O`, which outcome is on record?
Answer: inactive

Question: With `CCc1nn(C2CCCCC2)c2cc(C3(C#N)CCC(C(=O)O)CC3)ccc12` (stereo not given) as the molecule, how does the AC50 read?
Answer: 33.2 µM (active)

Question: For `O=C(O)c1ccccc1C(c1ccc(O)cc1)c1ccc(O)cc1`, which outcome is on record?
Answer: inactive

Question: With `CC(C)(C)CC(C)(C)c1ccc(O)c(-n2nc3ccccc3n2)c1` as the molecule, how does the outcome read?
Answer: inactive

Question: With `CCCCCCCCCCCCN1CCCC1=O` as the molecule, how does the outcome read?
Answer: inactive

Question: For `CC#C[C@]1(O)CC[C@H]2[C@@H]3CCC4=CC(=O)CCC4=C3[C@@H](c3ccc(N(C)C)cc3)C[C@@]21C`, which AC50 is on record?
Answer: 3.49 µM (active)

Question: With `CCCOc1sc(C(=O)N2CCC(c3cc(CN)ccc3F)CC2)c(C)c1Br` as the molecule, how does the outcome read?
Answer: inactive

Question: With `OC1CCC(C2CCCCC2)CC1` (stereo not given) as the molecule, how does the outcome read?
Answer: inactive

Question: Which outcome does the source give for `CCOC(=O)CC(O)(CC(=O)OCC)C(=O)OCC` here?
Answer: inactive
